Assay results reported in PubChem BioAssay (Tox21).
“And” between values parts separate entries of the source, which are not always exact repeats. Identical values can stand only once. Results filed as inconclusive are left out. A call without a number means that no potency is given here. Some compounds were tested as several samples or in several runs, with calls that do not always agree. The source made the active and inactive calls. Unless noted, the call rests on the fitted dose curve.

Columns and labels:
[1] = Nuclear factor erythroid 2-related factor 2/antioxidant responsive element (Nrf2/ARE) small molecule agonists: qHTS cell viability counter screen in human keratinocytes (AID 1919968; active means well fitted cell-killing curve with a large enough effect in the repeat runs; further: nearly all actives have a fitted effect of over 55% in size; further: potency means the concentration at half of the fitted maximal effect)
Summary of the method: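 Cytotoxicity was multiplexed with the Nrf2/ARE luciferase assay in the same wells. Stably transfected HaCaT keratinocytes were treated with test compounds for 23 h at 37 C. Cell viability was then measured by CellTiter-Fluor fluorescence.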

[2] = Nuclear factor erythroid 2-related factor 2/antioxidant responsive element (Nrf2/ARE) small molecule agonists: luciferase reporter gene qHTS assay in human keratinocytes (AID 1919969); further: nearly all actives have a fitted effect of over 35% in size; further: potency means the concentration at half of the fitted maximal effect
[3] = G protein-coupled receptor (GPCR) small molecule agonists, calcium flux assay: HEK293 wild type cell line counter screen (AID 1920065)
Summary of the method: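 Seed cells, incubate 18 h (37 C, 5% CO2); add calcium dye, 1 h at 37 C; pin-transfer compounds, ATP control or DMSO; read fluorescence 480/540 nm each second for 3 min.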

[4] = p53 small molecule agonists, cell-based qHTS assay with human liver microsomes (AID 1963577);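 further: p53 response element beta-lactamase reporter cells with liver microsomes plus NADPH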
Summary of the method: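 Steps: plate p53RE-bla cells, incubate 5 h at 37 C; add compound in DMSO; add microsomes (0.5 mg/mL final) and NADPH (0.5 mg/mL final); incubate 16 h at 37 C; add LiveBLAzer, 2 h RT; read fluorescence.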

[5] = p53 small molecule agonists, cell-based qHTS assay with rat liver microsomes (AID 1963578)
Summary of the method: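 Metabolic activation is supplied by rat liver microsomes with NADPH (each 0.5 mg/mL final). p53RE-bla cells incubate with compound 16 h at 37 C; reporter activity is measured by LiveBLAzer fluorescence.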

[6] = p53 small molecule agonists, cell-based qHTS assay with human liver microsomes: qHTS cell viability counter screen (AID 1963579); further: nearly all actives have a fitted effect of over 45% in size; further: potency means the concentration at half of the fitted maximal effect
Summary of the method: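 After the 460/530 nm beta-lactamase read, CellTiter-Glo was added to the same wells and luminescence measured after 30 min at room temperature, giving viability of p53RE-bla cells treated 16 h with compounds plus microsomes and NADPH.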

[7] = p53 small molecule agonists, cell-based qHTS assay with rat liver microsomes: qHTS cell viability counter screen (AID 1963580); further: nearly all actives have a fitted effect of over 45% in size; further: potency means the concentration at half of the fitted maximal effect
Summary of the method: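 Luminescent ATP readout (CellTiter-Glo, 30 min at room temperature) reports viability of p53RE-bla HCT-116 cells after 16 h at 37 C with test compounds under metabolic activation by rat liver microsomes and NADPH at 0.5 mg/mL final each.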

[8] = p53 small molecule agonists, cell-based qHTS assay: qHTS cell viability counter screen (AID 1963581); further: nearly all actives have a fitted effect of over 45% in size; further: potency means the concentration at half of the fitted maximal effect
Summary of the method: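 Viability was counter-screened in parallel with the p53 agonist reporter by measuring intracellular ATP luminescence in the same HCT-116 p53RE-bla wells after 16 h compound treatment at 37 C.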

[9] = p53 small molecule agonists, cell-based qHTS assay (AID 1963582; active means well fitted activation curve with a large enough effect in the signal ratio in the repeat runs, not every such curve was filed as active; the % refers to the signal ratio)
Summary of the method: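 Cells carrying a p53-responsive bla reporter are treated with test compounds for 16 h at 37 C; beta-lactamase activity is then detected with LiveBLAzer B/G FRET substrate after 2 h at room temperature.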

[10] = biological target: 5-hydroxytryptamine receptor 2A (Homo sapiens) (UniProt P28223); test: 5-hydroxytryptamine receptor 2A (HTR2A) small molecule antagonists, cell-based qHTS assay (AID 1963586); further: nearly all actives have a fitted effect of over 45% in size; further: potency means the concentration at half of the fitted maximal effect
5-hydroxytryptamine receptor 2A (Homo sapiens), sequence (P28223 whole entry, looked up): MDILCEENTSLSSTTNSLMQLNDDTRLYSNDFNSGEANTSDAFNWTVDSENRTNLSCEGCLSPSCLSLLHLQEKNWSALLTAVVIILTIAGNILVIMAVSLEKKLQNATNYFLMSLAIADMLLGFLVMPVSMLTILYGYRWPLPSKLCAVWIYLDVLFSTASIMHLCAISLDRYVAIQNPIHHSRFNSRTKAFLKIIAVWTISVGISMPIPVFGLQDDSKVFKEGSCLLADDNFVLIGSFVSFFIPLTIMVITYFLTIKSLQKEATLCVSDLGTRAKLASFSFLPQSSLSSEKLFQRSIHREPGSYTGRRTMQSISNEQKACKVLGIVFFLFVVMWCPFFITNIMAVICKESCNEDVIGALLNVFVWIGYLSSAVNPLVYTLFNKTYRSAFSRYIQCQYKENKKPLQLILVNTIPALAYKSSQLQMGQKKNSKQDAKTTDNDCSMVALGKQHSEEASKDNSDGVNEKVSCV
Summary of the method: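 CHO cells stably expressing human HTR2A were plated for 18 h at 37 C, then loaded with calcium dye for 1 h. Compounds were preincubated 5 min at room temperature before DOI (4 nM solution) was added. Kinetic fluorescence was read for 3 min.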

[11] = biological target: Muscarinic acetylcholine receptor M1 (Homo sapiens) (UniProt P11229); test: Cholinergic receptor muscarinic 1 (CHRM1) small molecule antagonists, cell-based qHTS assay (AID 1963588); further: nearly all actives have a fitted effect of over 40% in size; further: potency means the concentration at half of the fitted maximal effect
Muscarinic acetylcholine receptor M1 (Homo sapiens), sequence (P11229 whole entry, looked up): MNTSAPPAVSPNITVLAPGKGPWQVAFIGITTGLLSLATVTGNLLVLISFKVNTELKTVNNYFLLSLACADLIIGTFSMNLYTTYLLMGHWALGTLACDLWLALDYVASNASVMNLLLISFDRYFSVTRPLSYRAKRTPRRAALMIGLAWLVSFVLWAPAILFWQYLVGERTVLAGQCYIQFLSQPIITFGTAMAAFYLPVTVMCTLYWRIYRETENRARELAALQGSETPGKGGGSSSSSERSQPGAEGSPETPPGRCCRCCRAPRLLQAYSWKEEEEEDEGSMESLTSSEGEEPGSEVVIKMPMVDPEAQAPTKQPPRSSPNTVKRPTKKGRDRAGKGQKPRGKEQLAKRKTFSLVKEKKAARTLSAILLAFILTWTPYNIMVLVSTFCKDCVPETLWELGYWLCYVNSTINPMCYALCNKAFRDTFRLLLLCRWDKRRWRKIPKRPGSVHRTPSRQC
Summary of the method: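 Compounds were tested at 15 concentrations in three independent runs. Dye-loaded CHRM1-CHO cells were exposed 5 min at room temperature before stimulation by acetylcholine added at 50nM. Intracellular calcium was read kinetically on FDSS for 3 min.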

[12] = biological target: Muscarinic acetylcholine receptor M1 (Homo sapiens) (UniProt P11229); test: Cholinergic receptor muscarinic 1 (CHRM1) small molecule agonists, cell-based qHTS assay (AID 1963589); further: nearly all actives have a fitted effect of over 35% in size
Summary of the method: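 Cells were plated and incubated 18 h at 37 C/5% CO2, loaded with calcium dye for 1 h at 37 C, then treated with compounds in DMSO. Fluorescence was recorded kinetically at 1 sec intervals.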

[13] = cAMP Responsive Elements (CRE) small molecule agonists, cell-based qHTS assay (AID 1963590)
Summary of the method: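 Cells carrying a CRE-driven beta-lactamase reporter (HEK 293T) are seeded, incubated overnight (18 h), and treated with test compounds for 3 h at 37 C; reporter activity is then detected with a FRET substrate after 2 h at room temperature.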

[14] = cAMP Responsive Elements (CRE) small molecule antagonists, cell-based qHTS assay (AID 1963591; active means well fitted inhibition curve with a large enough effect in the signal ratio in the repeat runs, not every such curve was filed as active; the % refers to the signal ratio)
Summary of the method: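 Cells (CRE-bla HEK 293T, DMEM with 10% dialyzed FBS and 25 mM HEPES) are seeded and incubated 18 h. Compounds are added with NKH477 agonist at 0.25 uM final for 3 h, then FRET substrate for 2 h.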

[15] = biological target: Beta-2 adrenergic receptor (Homo sapiens) (UniProt P07550); test: Adrenergic beta2 receptor (ADRB2) small molecule antagonists, cell-based qHTS assay (AID 1963592); further: series mostly up to about 92 µM; nearly all actives have a fitted effect of over 50% in size
Beta-2 adrenergic receptor (Homo sapiens), sequence (P07550 whole entry, looked up): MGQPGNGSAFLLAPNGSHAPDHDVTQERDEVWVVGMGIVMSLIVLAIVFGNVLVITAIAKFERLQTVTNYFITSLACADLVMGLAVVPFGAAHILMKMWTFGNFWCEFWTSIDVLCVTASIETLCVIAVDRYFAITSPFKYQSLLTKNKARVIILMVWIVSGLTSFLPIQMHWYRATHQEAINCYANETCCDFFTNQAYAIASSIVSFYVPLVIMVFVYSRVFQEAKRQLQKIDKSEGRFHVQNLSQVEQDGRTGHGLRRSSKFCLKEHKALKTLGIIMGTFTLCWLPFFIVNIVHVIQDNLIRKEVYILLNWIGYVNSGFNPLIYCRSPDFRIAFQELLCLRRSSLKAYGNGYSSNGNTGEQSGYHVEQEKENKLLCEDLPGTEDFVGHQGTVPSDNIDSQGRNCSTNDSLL
Summary of the method: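 Assay format: CHO-ADRB2 cells, 18-20hr seeding at 37C/5% CO2, then compound plus 1nM isoproterenol agonist mix for 0.5hr RT. Homogeneous time-resolved fluorescence cAMP detection after 1hr, expressed as 665/615 nm ratio.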

[16] = biological target: Beta-2 adrenergic receptor (Homo sapiens) (UniProt P07550); test: Adrenergic beta2 receptor (ADRB2) small molecule agonists, cell-based qHTS assay (AID 1963593);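 further: CHO cells stably overexpressing human ADRB2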
Summary of the method: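 CHO cells stably over-expressing ADRB2 were plated overnight at 37C, then dosed with compounds plus a stimulation mix containing 100uM IBMX and 25uM Ro-20-1724 for 0.5hr at room temperature. cAMP was measured by HTRF competition, 1hr.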

[17] = biological target: D(2) dopamine receptor (Homo sapiens) (UniProt P14416); test: Dopamine D2 receptor (DRD2) small molecule agonists, cell-based qHTS assay (AID 1963594); further: nearly all actives have a fitted effect of over 35% in size
D(2) dopamine receptor (Homo sapiens), sequence (P14416 whole entry, looked up): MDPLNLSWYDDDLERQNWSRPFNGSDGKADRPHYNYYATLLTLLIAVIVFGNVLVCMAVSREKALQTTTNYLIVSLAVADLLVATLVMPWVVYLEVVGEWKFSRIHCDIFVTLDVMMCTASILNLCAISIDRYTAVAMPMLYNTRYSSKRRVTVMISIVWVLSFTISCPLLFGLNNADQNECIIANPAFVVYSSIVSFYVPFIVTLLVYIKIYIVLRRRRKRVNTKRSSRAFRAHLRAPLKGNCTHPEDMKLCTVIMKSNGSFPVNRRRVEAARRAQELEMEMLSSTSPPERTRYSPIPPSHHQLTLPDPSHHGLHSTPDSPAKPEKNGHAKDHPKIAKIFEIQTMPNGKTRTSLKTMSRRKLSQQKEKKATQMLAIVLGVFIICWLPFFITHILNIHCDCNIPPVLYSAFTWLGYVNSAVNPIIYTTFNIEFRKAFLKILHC
Summary of the method: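 HEK293 cells stably expressing DRD2 were cultured 24 h at 37 C, then given Ro20-1724 (0.1 mM final) and compounds for 10 min at room temperature. NKH477 (200nM) was then added for 30 min. cAMP was read by HTRF.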

[18] = biological target: D(2) dopamine receptor (Homo sapiens) (UniProt P14416); test: Dopamine D2 receptor (DRD2) small molecule antagonists, cell-based qHTS assay (AID 1963595; active means well fitted inhibition curve with a large enough effect in the signal ratio in the repeat runs, with a control signal flat; the % refers to the signal ratio; further: potency means the concentration at half of the fitted maximal effect)
Summary of the method: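 HEK293 cells stably expressing DRD2 were preincubated with 0.1 mM Ro20-1724, then with compound for 10 min at room temperature. Cells were stimulated with 200 nM NKH477 plus 12 nM quinpirole for 30 min, and cAMP was read by HTRF.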

[19] = biological target: Gonadotropin-releasing hormone receptor (Homo sapiens) (UniProt P30968); test: Human gonadotropin-releasing hormone receptor (GnRHR) small molecule agonists, calcium flux assay in GnRHR-HEK293 cells (AID 1920063); further: nearly all actives have a fitted effect of over 35% in size
Gonadotropin-releasing hormone receptor (Homo sapiens), sequence (P30968 whole entry, looked up): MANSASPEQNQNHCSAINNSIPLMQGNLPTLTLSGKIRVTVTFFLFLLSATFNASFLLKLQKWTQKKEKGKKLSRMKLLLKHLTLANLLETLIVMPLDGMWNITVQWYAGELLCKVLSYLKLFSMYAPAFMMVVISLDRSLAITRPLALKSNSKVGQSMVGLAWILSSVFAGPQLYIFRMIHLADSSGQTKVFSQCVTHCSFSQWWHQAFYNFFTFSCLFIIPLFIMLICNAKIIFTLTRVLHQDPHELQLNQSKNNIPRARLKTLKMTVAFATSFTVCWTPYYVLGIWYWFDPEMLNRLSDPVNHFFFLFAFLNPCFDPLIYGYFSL
Summary of the method: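 Agonist activity was measured as intracellular calcium flux in HEK293 cells engineered to stably express human GnRHR. After dye loading for 1 hour at 37 C, compounds in DMSO were added and fluorescence was followed for 3 minutes.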

[20] = biological target: 5-hydroxytryptamine receptor 2A (Homo sapiens) (UniProt P28223); test: 5-hydroxytryptamine receptor 2A (HTR2A) small molecule agonists, cell-based qHTS assay (AID 1963587); further: nearly all actives have a fitted effect of over 30% in size; further: potency means the concentration at half of the fitted maximal effect
Summary of the method: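 HTR2A-CHO cells, plated 18 h at 37 C/5% CO2, dye-loaded 1 h at 37 C; compounds in DMSO added by pin tool (agonist mode). Intracellular calcium flux read as kinetic fluorescence on FDSS over 2 min at 1 s intervals.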

SMILES | Potency [1] | Potency [2] | Potency [3] | Potency [4] | Potency [5] | Potency [6] | Potency [7] | Potency [8] | Potency [9] | Potency [10] | Potency [11] | Potency [12] | Potency [13] | Potency [14] | Potency [15] | Potency [16] | Potency [17] | Potency [18] | Potency [19] | Potency [20]
O=C(O)CCCCCCCC(=O)O | inactive | inactive | inactive | inactive | inactive | inactive | inactive | inactive | inactive | inactive | inactive | inactive | inactive | inactive | inactive | inactive | inactive | inactive | – | –
NC(N)=O | inactive | inactive | inactive | – | – | inactive | inactive | inactive | – | inactive | inactive | inactive | inactive | – | inactive | inactive | inactive | inactive | inactive | inactive
CCCCCCCCCCCCCC[N+](C)(C)Cc1ccccc1 | 24.7 µM (active) and 13.3 µM (active) and 12.6 mM (active) | inactive | – | inactive | inactive | inactive and 17.8 mM (active) | 46.5 µM (active) and inactive | inactive | inactive | 1.2 µM (active) and 4.1 µM (active) and inactive | 2.7 µM (active) and 631 µM (active) | inactive | – | inactive | inactive | inactive | inactive | – | inactive | inactive and 20 mM (active)
CC(C)CC(=O)CC(C)C | inactive | inactive | inactive | inactive | – | inactive | inactive | inactive | inactive | inactive | inactive | inactive | inactive | inactive | inactive | – | inactive | inactive | inactive | inactive
O=C(Nc1ccccc1SSc1ccccc1NC(=O)c1ccccc1)c1ccccc1 | 6.14 µM (active) and 6.11 µM (active) | 4.88 µM (active) and 6.11 µM (active) | inactive | inactive | – | inactive | inactive | inactive | inactive | inactive | inactive | inactive | – | – | inactive | inactive | inactive | inactive | inactive | inactive
CCN(CC)C(=O)c1cccc(C)c1 | inactive | inactive | inactive | – | – | inactive | inactive | inactive | – | – | inactive | – | inactive | inactive | inactive | inactive | inactive | inactive | inactive | inactive
C#CC1(O)CC[C@H]2[C@@H]3CCC4=CCCC[C@@H]4[C@H]3CC[C@@]21C (some centres undefined) | 27.3 µM (active) and inactive | inactive | inactive | inactive | inactive | inactive | inactive | 40.8 µM (active) and inactive | inactive | inactive | inactive | inactive | inactive | inactive | inactive | inactive | inactive | inactive | – | 54.9 µM (active) and inactive
O=C(O)CCC(=O)O | inactive | inactive | inactive | – | – | inactive | – | 42.1 µM (active) and inactive | – | inactive | inactive | inactive | inactive | inactive | inactive | inactive | – | inactive | inactive | inactive
Cn1cc[nH]c1=S | 54.4 µM (active) and inactive | 27.3 µM (active) and inactive | inactive | – | – | – | – | – | – | – | – | – | inactive | inactive | inactive | inactive | inactive | – | inactive | –
CCC(C)C=O (centres undefined) | inactive | inactive | inactive | inactive | inactive | inactive | inactive | inactive | inactive | inactive | inactive | inactive | inactive | – | inactive | inactive | inactive | inactive | – | –
CCC(C)(C)C(=O)O[C@H]1C[C@@H](C)C=C2C=C[C@H](C)[C@H](CC[C@@H]3C[C@@H](O)CC(=O)O3)[C@H]21 | inactive | inactive | inactive | – | – | inactive | inactive | inactive | inactive | – | – | – | inactive | – | inactive | – | inactive | 19.3 µM (active) and inactive | inactive | –
CC(O)COc1ccccc1 (centres undefined) | inactive | inactive | inactive | inactive | inactive | inactive | inactive | inactive | inactive | inactive | inactive | inactive | inactive | inactive | inactive | inactive | inactive | inactive | – | –
O=C1O[C@H]([C@@H](O)CO)C(O)=C1O | inactive | inactive and 61.1 µM (active) | inactive | inactive | inactive | inactive | inactive | inactive | inactive | – | – | – | inactive | inactive | inactive | – | inactive | inactive | – | –
CCNC(=S)NCC | inactive | inactive | inactive | inactive | – | inactive | inactive | inactive | – | inactive | inactive | inactive | inactive | inactive | inactive | – | inactive | – | inactive | inactive
C=C(C)C(=O)Nc1ccc(Cl)c(Cl)c1 | inactive | 55 µM (active) and 43.1 µM (active) | inactive | – | inactive | inactive | inactive | inactive | inactive | inactive | inactive | inactive | inactive | inactive | inactive | – | inactive | inactive | inactive | inactive
